Twelve compounds from PubChem BioAssay can be followed below.

Assay [1] concerns transactivating tegument protein VP16 (Human herpesvirus 1). Nature of the assay: VP16 transactivation reporter inhibitors, counter-screen for SRC2 inhibitor project, cell-based, luminescence, single concentration (AID 652007). Particulars: cell-based VP16 transactivation luciferase reporter, at 8.9 µM, active compounds read high.
Assay [2] concerns the target Nuclear receptor coactivator 2 (Homo sapiens) (UniProt Q15596). The assay can be described thus: SRC2 coactivator transcriptional activity inhibitors, confirmation, cell-based, luminescence, HEK293, triplicate (AID 652008;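 active = mean inhibition above 46.5%, the solvent-only control mean plus 3 SD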;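 also: 0% = DMSO-treated cells and 100% = Gossypol at 36 µM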). To be noted: HEK293 GAL4-SRC2 luciferase reporter, at 8.9 µM, active compounds read high.

SMILES strings stand for the structures. Unmarked numbers belong to inactive results. The source made the active and inactive calls. Rule as the data show it, unless noted: active = inhibition above about 36%; inactive = the rest.

Chain of Nuclear receptor coactivator 2 (Homo sapiens) (Q15596 whole entry, looked up, the tested form may be a part): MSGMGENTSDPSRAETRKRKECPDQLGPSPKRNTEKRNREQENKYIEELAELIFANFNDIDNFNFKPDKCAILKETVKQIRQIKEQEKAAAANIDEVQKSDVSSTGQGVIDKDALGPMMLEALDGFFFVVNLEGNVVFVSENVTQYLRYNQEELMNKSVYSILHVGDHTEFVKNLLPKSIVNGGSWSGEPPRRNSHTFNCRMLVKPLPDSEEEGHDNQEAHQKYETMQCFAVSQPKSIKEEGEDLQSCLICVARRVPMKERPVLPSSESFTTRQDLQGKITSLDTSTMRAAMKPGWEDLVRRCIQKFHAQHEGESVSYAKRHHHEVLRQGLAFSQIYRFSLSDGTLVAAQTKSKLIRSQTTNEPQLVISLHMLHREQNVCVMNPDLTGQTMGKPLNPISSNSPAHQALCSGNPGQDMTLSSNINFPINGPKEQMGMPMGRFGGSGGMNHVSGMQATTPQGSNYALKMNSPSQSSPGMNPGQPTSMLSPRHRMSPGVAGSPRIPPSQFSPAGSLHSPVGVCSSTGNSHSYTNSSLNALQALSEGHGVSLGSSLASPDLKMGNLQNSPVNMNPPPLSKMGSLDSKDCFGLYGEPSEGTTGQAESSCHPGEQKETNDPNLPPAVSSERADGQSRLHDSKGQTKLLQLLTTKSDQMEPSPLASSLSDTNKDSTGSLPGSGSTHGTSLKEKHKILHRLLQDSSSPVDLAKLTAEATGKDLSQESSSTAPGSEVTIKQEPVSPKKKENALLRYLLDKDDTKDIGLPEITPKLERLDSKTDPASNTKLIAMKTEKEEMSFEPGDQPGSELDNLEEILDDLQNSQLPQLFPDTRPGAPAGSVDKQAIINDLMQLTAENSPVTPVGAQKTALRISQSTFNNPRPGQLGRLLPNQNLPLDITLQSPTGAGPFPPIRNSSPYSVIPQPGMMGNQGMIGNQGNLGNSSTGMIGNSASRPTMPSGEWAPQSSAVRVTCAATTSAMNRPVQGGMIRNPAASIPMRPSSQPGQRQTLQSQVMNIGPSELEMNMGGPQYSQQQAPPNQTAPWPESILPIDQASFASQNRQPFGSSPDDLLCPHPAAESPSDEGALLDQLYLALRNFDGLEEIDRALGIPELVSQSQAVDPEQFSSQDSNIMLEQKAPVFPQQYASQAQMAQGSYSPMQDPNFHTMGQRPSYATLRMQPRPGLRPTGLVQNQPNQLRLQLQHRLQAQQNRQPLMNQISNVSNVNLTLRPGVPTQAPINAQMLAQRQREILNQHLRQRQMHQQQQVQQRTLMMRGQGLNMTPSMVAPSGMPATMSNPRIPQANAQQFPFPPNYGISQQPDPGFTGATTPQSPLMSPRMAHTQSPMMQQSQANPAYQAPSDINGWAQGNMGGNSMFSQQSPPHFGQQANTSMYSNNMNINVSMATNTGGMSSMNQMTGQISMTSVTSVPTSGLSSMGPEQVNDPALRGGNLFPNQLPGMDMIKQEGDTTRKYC

In general, inhibition refers to the drop in the measured response relative to a control, in per cent. Turning to `COc1cc(CNS(=O)(=O)c2ccc3c(c2)CC(C)N3C(=O)C2CCC2)cc(OC)c1OC` (centres undefined), the inhibition was 5.37% in assay [1] and 29.3% in assay [2].
On the same counts, the results for `CSc1nnc(NC(=O)c2nc(S(=O)(=O)Cc3cccc(C)c3)ncc2Cl)s1` are 41.9% (active) and 73.1% (active).
Taken in the same sequence, the figures for `CC(C)OC(=O)c1ccc(NCc2cc(O)ccc2O)cc1` were 51.7% (active) and 54.8% (active).
In the case of `Cc1nn(-c2ccccc2)c(N2CCCC2)c1/C=N/NC(=O)c1cccc(S(=O)(=O)Nc2ccc(Cl)cc2)c1`, the inhibition in assay [1] is -8.85%; in assay [2], -16.7%.
As to `CC12CCC(=O)C=C1CCC1C2CCC2(C)C(c3csc(N)n3)CCC12` (centres undefined), the inhibition was 10.2% in assay [1] and 24.6% in assay [2].
Consider `COc1ccc(CNCCNC(=O)c2cccs2)c(OC)c1OC`, for which the results for the inhibition in assay [1] and in assay [2] were 8.76% and 9.01%, respectively.
Taken in the same sequence, the figures for `Cc1nc(N/N=C/c2ccccn2)sc1C` were 29.8% and 60.2% (active).
Taken in the same sequence, the figures for `CN1CCN(c2nc3ccccc3nc2C(C#N)S(=O)(=O)c2ccccc2)CC1` (centres undefined) were 10.5% and 20.1%.
With `CC(Oc1ccc(Cl)cc1Cl)C(=O)NCCCn1ccnc1` (centres undefined), the inhibition in assay [1] was -8.12%; in assay [2], -15.5%.
Taken in the same sequence, the figures for `C[n+]1cc2c3c(ccc2c2ccc4cc5c(cc4c21)OCO5)OCO3` were 96% (active) and 98.7% (active).
Turning to `Cc1ccc2c(c1)nnn2C1CCN(CC(=O)N(c2ccccc2)c2ccccc2)CC1`, the inhibition is 14.5% in assay [1] and 33.7% in assay [2].
Taken in the same sequence, the figures for `O=C(O)CCSc1nnc(-c2ccc3c(c2)OCO3)o1` were 45.9% (active) and 60.7% (active).
